Test [1] relates to XIP peptide (Xip251-270) binding. Description: XIP fragment 251-270 binding compounds – biochemical, small-molecule microarray, fluorescence 635/667 nm, 0.1 µg/mL protein, primary screen (AID 1182). The following applies: fluorescent protein binding, 635 nm, higher = more signal, called active from +8 up or from −8 down.
A further test has as its system XIP peptide (Xip251-270). Put plainly: compounds binding XIP fragment 251-270 – biochemical, small-molecule microarray, fluorescence 635/667 nm, 0.5 µg/mL protein, primary screen (AID 1183). As to conditions: fluorescence 635 nm, higher = more signal.
Test [2] in a line: blood-stage malaria parasite viability loss – strain 3D7, DAPI fluorescence, 100 nL, primary screen (AID 1184).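 Also: parasites grown inside human red blood cells in medium with human serum.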 The following applies: P. falciparum 3D7 growth, 3 d, higher = more signal.
Test [3] deals with Homeobox protein Hox-A13 (Mus musculus) (UniProt Q62424). Put plainly: disruptors of Hoxa13 oligonucleotide interaction – biochemical, fluorescence polarization, labeled oligonucleotide, primary screen (AID 1185). As to conditions: Hoxa13:DNA binding, 15 min, higher = more signal, called active from +8 up or from −8 down.
Homeobox protein Hox-A13 (Mus musculus), sequence (Q62424 whole entry, looked up): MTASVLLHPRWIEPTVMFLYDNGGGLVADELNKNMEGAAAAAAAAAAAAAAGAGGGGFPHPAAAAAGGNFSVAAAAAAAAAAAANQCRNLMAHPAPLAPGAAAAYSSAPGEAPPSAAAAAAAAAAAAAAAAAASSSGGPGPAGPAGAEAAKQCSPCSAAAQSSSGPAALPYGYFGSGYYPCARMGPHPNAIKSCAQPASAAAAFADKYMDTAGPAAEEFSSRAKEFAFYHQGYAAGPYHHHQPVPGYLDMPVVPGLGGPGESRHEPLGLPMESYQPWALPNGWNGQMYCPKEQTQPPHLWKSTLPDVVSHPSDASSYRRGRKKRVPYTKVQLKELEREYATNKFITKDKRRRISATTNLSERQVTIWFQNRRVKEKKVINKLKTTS
A short description of test [4]: blockers of DNA damage checkpoint Chk1 activation – imaging, HeLa, hydroxyurea, phospho-Chk1 antibody, percent positive cells, primary screen (AID 1186). The following applies: hydroxyurea-induced phospho-Chk1 immunofluorescence imaging, higher = more signal.
Test [5] is described as follows: blockers of DNA damage checkpoint Chk1 activation – imaging, HeLa, hydroxyurea, phospho-Chk1 nuclear intensity, primary screen (AID 1187). The following applies: hydroxyurea-induced phospho-Chk1 immunofluorescence imaging, higher = more signal.

SMILES strings stand for the structures. Calls of active or inactive are those of the source. Unless noted, no rule for the calls is given here.

Regarding `[N-]=[N+]=NCc1ccccc1[C@H]1OC(c2ccc(OCCCO)cc2)=N[C@@]1(CCS(=O)(=O)c1ccccc1)C(=O)O`, the composite z-score in test [1] is -0.0179 (inactive); in the test on XIP peptide (Xip251-270) it was 0.446. For the same compound, the z-score in test [2] was 0.0638; in test [3] it was -5.36 (inactive); in test [4], -0.0059 (inactive); in test [5], -0.587 (inactive).

As for `C=C(C(=O)CC[C@@H](OC(=O)c1ccccc1-c1ccccc1C(=O)O)c1ccc(CO)o1)C(C)C`, the composite z-score in test [1] was 0.525 (inactive); in the test on XIP peptide (Xip251-270) it was 0.434. Also, the z-score in test [2] is 1.88; in test [3], -5.42 (inactive); in test [4], 0.762 (inactive); in test [5] it was 0.478 (inactive).

In the case of `COC(=O)[C@@]1(Cc2ccc(F)cc2)[C@H]2c3cc(C(=O)N(C)C)n(Cc4ccc(C(F)(F)F)nc4)c3C[C@H]2CN1C(=O)c1ccccc1`, the composite z-score in test [1] is 0.338 (inactive); with XIP peptide (Xip251-270) it was 0.64. Further, the z-score was -1.68 in test [2], -3.87 (inactive) in test [3], 0.93 (inactive) in test [4] and 0.563 (inactive) in test [5].

Consider `CC(C)(C)OC(=O)N1[C@@H](C=C(Br)Br)COC1(C)C`, for which the composite z-score is 5.39 (inactive) in test [1] and -0.0146 with XIP peptide (Xip251-270). Moreover, the z-score in test [2] was 0.438; in test [3] it was -0.337 (inactive); in test [4] it was -0.35 (inactive); in test [5], -0.129 (inactive).

Take `CCCCCCc1nc(-c2ccc(OC)nc2)c(C)c2c1[Si](C(C)C)(C(C)C)OC2`: the composite z-score in test [1] is -0.186 (inactive); in the test with XIP peptide (Xip251-270) it was -0.7. The z-score in test [2] is -2.14; in test [3], 0.384 (inactive); in test [4], -0.531 (inactive); in test [5] it was 0.0171 (inactive).

For `COc1cc(CO)cc(I)c1O[C@H]1C=C(C(=O)NCCO)C[C@@H](N(CCN2CCOCC2)C(=O)C2CCCO2)[C@@H]1O` (stereo not given in full), the composite z-score in test [1] is 0.0188 (inactive); in the test with XIP peptide (Xip251-270), 0.0326. For the same compound, the z-score in test [2] is 0.0945; in test [3], -1.59 (inactive); in test [4] it was -0.866 (inactive); in test [5], -0.723 (inactive).

With `O=C1NC(=O)C2C1C=CC(C(O)c1ccc(F)cc1)N2Nc1ccc(Cl)cc1Cl` (stereo not given), the composite z-score in test [1] is -0.138 (inactive); in the test on XIP peptide (Xip251-270), -0.258. In addition, the z-score in test [2] is -0.525; in test [3] it was -5.48 (inactive); in test [4] it was -0.142 (inactive); in test [5] it was 0.116 (inactive).

Consider `CC(C)c1ccc(NN2C(C(O)C3CCCCC3)C=CC3C(=O)N(c4ccccc4)C(=O)C32)cc1` (stereo not given), for which the composite z-score in test [1] was 0.668 (inactive); with XIP peptide (Xip251-270), 0.788. Further, the z-score in test [2] was 0.142; in test [3], -2.78 (inactive); in test [4] it was 0.333 (inactive); in test [5] it was -0.566 (inactive).

Consider `CC1C2C(CCCO)=CC(C3C(=O)N(C)C(=O)C23)N1Cc1cccc(OC(F)(F)F)c1` (stereo not given), for which the figures for the composite z-score (in test [1]; in the test on XIP peptide (Xip251-270)) were 1.17 (inactive) and 0.806, respectively. In addition, the z-score in test [2] was -1.7; in test [3], -7.46 (inactive); in test [4] it was -0.324 (inactive); in test [5] it was -0.301 (inactive).

With `COCCOC(=O)N1C(=O)[C@@]2(c3cc(C#CCC(C(=O)OC)C(=O)OC)ccc31)[C@H](C(=O)N1CCc3cc(OC)c(OC)cc3C1)[C@H]1C(=O)O[C@H](c3ccccc3)[C@H](c3ccccc3)N1[C@@H]2c1ccccc1OCCO`, the composite z-score is 0.629 (inactive) in test [1] and 0.733 with XIP peptide (Xip251-270). The z-score in test [2] is -2.12; in test [3] it was 0.96 (inactive); in test [4], -0.182 (inactive); in test [5], -0.252 (inactive).

Consider `CCOC(=O)C1=CCC(c2cccn2C(=O)OC(C)(C)C)N(S(=O)(=O)c2ccc(C)cc2)C1` (stereo not given), for which the composite z-score in test [1] is 0.153 (inactive); with XIP peptide (Xip251-270), 0.732. Also, the z-score was -1.62 in test [2], 0.323 (inactive) in test [3], -1.06 (inactive) in test [4] and -1.18 (inactive) in test [5].

For `COc1ccc(CCNC(=O)[C@@H]2c3ccccc3C(=O)N(Cc3cc(F)cc(C(F)(F)F)c3)[C@H]2c2ccc(CO)cc2)cc1`, the composite z-score was 0.614 (inactive) in test [1] and 0.906 with XIP peptide (Xip251-270). In addition, the z-score in test [2] was -1.42; in test [3], -3.95 (inactive); in test [4], -0.0525 (inactive); in test [5] it was 0.275 (inactive).

On to `C=CCOC(=O)[C@H]1[C@@H]2C(=O)O[C@@H](c3ccccc3)[C@@H](c3ccccc3)N2[C@@H](c2ccc(OCCOC(=O)[C@H]3C[C@H]4C(=O)NCC(=O)N4[C@H]3c3cccc(OCCO)c3)cc2)[C@]12C(=O)Nc1ccc(I)cc12`, for which the composite z-score in test [1] is 0.585 (inactive); with XIP peptide (Xip251-270), 0.649. The z-score in test [2] is -1.8; in test [3], 0.871 (inactive); in test [4] it was -1.38 (inactive); in test [5] it was -1.12 (inactive).

With `CCCCC(=C=CC[C@@H](O)c1ccc(OCCO)cc1)CCO`, the figures for the composite z-score (in test [1]; with XIP peptide (Xip251-270)) were 0.218 (inactive) and 0.336, respectively. For the same compound, the z-score in test [2] was -1.39; in test [3] it was -3.71 (inactive); in test [4], 0.102 (inactive); in test [5], 0.509 (inactive).

Regarding `CCCCC(=C=CC[C@H](O)c1ccccc1OCCO)CCO`, the values for the composite z-score (in test [1]; in the test on XIP peptide (Xip251-270)) were 1.47 (inactive) and -0.0255, respectively. Also, the z-score was -0.315 in test [2], -3.54 (inactive) in test [3], 0.324 (inactive) in test [4] and 0.181 (inactive) in test [5].

The values above are taken from PubChem BioAssay.
